Where “and” joins values, the source holds several entries; their conditions need not be identical. Equal entries are not always repeated. In all, about 5,500 compounds went through this assay and about 2,000 (36%) were called active. Another 18% or so got no clear call; they are omitted. No stated cut-off is given here; in the data, active means normalized growth mostly below about 0.91 (no sharp cut-off); inconclusive means no clear call, values can overlap the other calls; inactive means mostly above about 0.92. The list shows a part of the results.
Experiment: chemical genetic growth profiling, strain panel (AID 1159580);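 further: tested at 20 µM; growth read once vehicle control cultures reached saturation at 30 °C; 1 = growth at the plate median or of vehicle wells; lower values mean less growth of the strain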
Details: growth OD

Measured: normalized growth

NNc1nncc2ccccc12
inactive: S. cerevisiae deletion strains, locus YJR066W, strain TOR1, active compounds read low 0.919 | S. cerevisiae deletion strains, locus YJR075W, strain HOC1, active compounds read low 0.996 | S. cerevisiae deletion strains, locus YKL009W, strain mrt4, active compounds read low 0.96 | S. cerevisiae deletion strains, locus YKL068W, active compounds read low 0.997 | S. cerevisiae deletion strains, locus YKL085W, strain MDH1 (second series), active compounds read low 0.989 | S. cerevisiae deletion strains, locus YKL085W, strain MDH1, active compounds read low 0.989 | S. cerevisiae deletion strains, locus YKL160W, strain elf1, active compounds read low 0.995 | S. cerevisiae deletion strains, locus YKL190W, strain CNB1, active compounds read low 1 | S. cerevisiae deletion strains, locus YKR001C, strain vps1, active compounds read low 1 | S. cerevisiae deletion strains, locus YKR026C, strain gcn3, active compounds read low 0.998 | S. cerevisiae deletion strains, locus YKR091W, strain srl3, active compounds read low 0.997 | S. cerevisiae deletion strains, locus YLL001W, strain dnm1, active compounds read low 0.979 | S. cerevisiae deletion strains, locus YLL026W, active compounds read low 1 | S. cerevisiae deletion strains, locus YLL041C, strain sdh2, active compounds read low 0.994 | S. cerevisiae deletion strains, locus YLR027C, strain aat2, active compounds read low 1 | S. cerevisiae deletion strains, locus YLR039C, strain RIC1, active compounds read low 0.989 | S. cerevisiae deletion strains, locus YLR058C, strain SHM2, active compounds read low 1.01 | S. cerevisiae deletion strains, locus YLR102C, strain apc9, active compounds read low 0.991 | S. cerevisiae deletion strains, locus YLR113W, strain HOG1, active compounds read low 1.06 | S. cerevisiae deletion strains, locus YLR221C, strain rsa3, active compounds read low 0.969 | S. cerevisiae deletion strains, locus YLR258W, strain gsy2, active compounds read low 0.991 | S. cerevisiae deletion strains, locus YLR262C, strain YPT6 (second series), active compounds read low 1 | S. cerevisiae deletion strains, locus YLR262C, strain YPT6, active compounds read low 1.07 | S. cerevisiae deletion strains, locus YLR268W, strain sec22, active compounds read low 0.954 | S. cerevisiae deletion strains, locus YLR320W, strain mms22, active compounds read low 0.991 | S. cerevisiae deletion strains, locus YLR330W, strain CHS5, active compounds read low 1.01 | S. cerevisiae deletion strains, locus YLR342W, strain FKS1 (second series), active compounds read low 0.934 | S. cerevisiae deletion strains, locus YLR342W, strain FKS1, active compounds read low 1.01 | S. cerevisiae deletion strains, locus YLR357W, strain rsc2, active compounds read low 0.981 | S. cerevisiae deletion strains, locus YLR370C, strain arc18, active compounds read low 0.977 | S. cerevisiae deletion strains, locus YLR371W, strain rom2, active compounds read low 0.989 | S. cerevisiae deletion strains, locus YLR384C, strain iki3, active compounds read low 0.985 | S. cerevisiae deletion strains, locus YLR418C, strain cdc73, active compounds read low 0.96 | S. cerevisiae deletion strains, locus YML016C, strain PPZ1, active compounds read low 0.995 | S. cerevisiae deletion strains, locus YML032C, strain rad52, active compounds read low 0.985 | S. cerevisiae deletion strains, locus YML120C, strain ndi1, active compounds read low 0.981 | S. cerevisiae deletion strains, locus YML124C, strain tub3, active compounds read low 0.996 | S. cerevisiae deletion strains, locus YMR058W, strain fet3, active compounds read low 0.996 | S. cerevisiae deletion strains, locus YMR078C, strain ctf18, active compounds read low 0.993 | S. cerevisiae deletion strains, locus YMR125W, strain sto1, active compounds read low 1.01 | S. cerevisiae deletion strains, locus YMR129W, active compounds read low 0.996 | S. cerevisiae deletion strains, locus YMR205C, strain PFK2, active compounds read low 0.998 | S. cerevisiae deletion strains, locus YMR223W, strain ubp8, active compounds read low 0.975 | S. cerevisiae deletion strains, locus YMR231W, strain pep5, active compounds read low 0.995 | S. cerevisiae deletion strains, locus YMR263W, strain SAP30, active compounds read low 1 | S. cerevisiae deletion strains, locus YMR307W, strain GAS1, active compounds read low 1.02 and 0.998 | S. cerevisiae deletion strains, locus YNL067W, strain RPL9B, active compounds read low 1.01 | S. cerevisiae deletion strains, locus YNL071W, strain lat1, active compounds read low 1.01 | S. cerevisiae deletion strains, locus YNL153C, strain GIM3, active compounds read low 0.986 and 0.997 | S. cerevisiae deletion strains, locus YNL175C, strain NOP13, active compounds read low 1.01 | S. cerevisiae deletion strains, locus YNL183C, strain NPR1, active compounds read low 0.945 | S. cerevisiae deletion strains, locus YNL197C, strain WHI3, active compounds read low 1.01 | S. cerevisiae deletion strains, locus YNL209W, strain ssb2, active compounds read low 0.99 | S. cerevisiae deletion strains, locus YNL224C, strain SQS1, active compounds read low 1.03 | S. cerevisiae deletion strains, locus YNL233W, strain BNI4, active compounds read low 0.997 | S. cerevisiae deletion strains, locus YNL248C, strain rpa49, active compounds read low 1.03 | S. cerevisiae deletion strains, locus YNL250W, strain rad50, active compounds read low 0.988 | S. cerevisiae deletion strains, locus YNL271C, strain bni1, active compounds read low 0.993 | S. cerevisiae deletion strains, locus YNL298W, strain CLA4, active compounds read low 0.986 | S. cerevisiae deletion strains, locus YNL307C, strain MCK1, active compounds read low 0.991 | S. cerevisiae deletion strains, locus YNL322C, strain KRE1 (second series), active compounds read low 0.98 | S. cerevisiae deletion strains, locus YNR049C, strain mso1, active compounds read low 0.999 | S. cerevisiae deletion strains, locus YNR052C, strain pop2, active compounds read low 0.985 | S. cerevisiae deletion strains, locus YOL012C, strain htz1 1.31 | S. cerevisiae deletion strains, locus YOL147C, strain pex11, active compounds read low 1 | S. cerevisiae deletion strains, locus YOR001W, strain rrp6, active compounds read low 0.995 | S. cerevisiae deletion strains, locus YOR061W, strain CKA2, active compounds read low 1.01 | S. cerevisiae deletion strains, locus YOR069W, strain VPS5, active compounds read low 1 | S. cerevisiae deletion strains, locus YOR070C, strain gyp1, active compounds read low 0.998 | S. cerevisiae deletion strains, locus YOR080W, strain dia2, active compounds read low 0.997 | S. cerevisiae deletion strains, locus YOR083W, strain WHI5 (second series), active compounds read low 1.03 | S. cerevisiae deletion strains, locus YOR083W, strain WHI5, active compounds read low 1.01 | S. cerevisiae deletion strains, locus YOR106W, strain vam3, active compounds read low 1 | S. cerevisiae deletion strains, locus YOR136W, strain idh2, active compounds read low 0.988 | S. cerevisiae deletion strains, locus YOR144C, strain elg1, active compounds read low 1 | S. cerevisiae deletion strains, locus YOR184W, strain ser1, active compounds read low 0.958 | S. cerevisiae deletion strains, locus YOR231W, strain MKK1, active compounds read low 1.02 | S. cerevisiae deletion strains, locus YOR265W, strain rbl2, active compounds read low 0.989 | S. cerevisiae deletion strains, locus YOR270C, strain vph1, active compounds read low 0.996 | S. cerevisiae deletion strains, locus YOR290C, strain snf2, active compounds read low 0.942 | S. cerevisiae deletion strains, locus YOR316C, strain cot1, active compounds read low 1 | S. cerevisiae deletion strains, locus YPL051W, strain arl3, active compounds read low 1 | S. cerevisiae deletion strains, locus YPL055C, strain LGE1, active compounds read low 1 | S. cerevisiae deletion strains, locus YPL078C, strain atp4, active compounds read low 0.991 | S. cerevisiae deletion strains, locus YPL106C, strain sse1, active compounds read low 0.941 | S. cerevisiae deletion strains, locus YPL240C, strain hsp82, active compounds read low 0.987 | S. cerevisiae deletion strains, locus YPL241C, strain CIN2, active compounds read low 0.998 | S. cerevisiae deletion strains, locus YPL256C, strain CLN2, active compounds read low 1.04 | S. cerevisiae deletion strains, locus YPR119W, strain clb2, active compounds read low 1 | S. cerevisiae deletion strains, locus YPR141C, strain kar3, active compounds read low 1.01 | S. cerevisiae deletion strains, locus YPR163C, strain tif3, active compounds read low 1.01 | S. cerevisiae deletion strains, locus YPR167C, strain met16, active compounds read low 0.995 | S. cerevisiae deletion strains, strain wtn01, active compounds read low 0.965 | S. cerevisiae strains, strain wild type, active compounds read low 1.01
